# Assay results published in the supplement of paper PMC3545927.
# Some of the results follow. No count for the full screen is at hand.
# B1: FS-1396 (peptide)
# chain: CARFWRKTRSAGNASASA
# B2: FS-857 (peptide)
# chain: CARHMRMTRSAGNASASA
# B3: FS-955 (peptide)
# chain: CARMWRKTRSAGNASASA
# B4: HC855 (peptide)
# chain: CARHLIFCHSAGNASASA
# B5: FS-760 (peptide)
# chain: CADSGRKTRSAGNASASA
# B6: FS-2629 (peptide)
# chain: CADSGRAYLPAGNASASA
# B7: HC1183 (peptide)
# chain: CARIVGPRTCAGNASASA
# B8: HC2309 (peptide)
# chain: CAYVPCHRPSAGNASASA
# B9: HC331 (peptide)
# chain: CAPQAILDMIAGNASASA
# B10: HC551 (peptide)
# chain: CAKWVPGAVYAGNASASA
# B11: HC15 (peptide)
# chain: CAMEESSQHLAGNASASA
# B12: HC2302 (peptide)
# chain: CADQEVVTSTAGNASASA
# B13: FS-954 (peptide)
# chain: CARMWRKNRSAGNASASA
# B14: FS-158 (peptide)
# chain: CAFQARLTRSAGNASASA
# B15: HC1699 (peptide)
# chain: CAMPECSQHLAGNASASA
# B16: HC713 (peptide)
# chain: CADQDLVGWPAGNASASA
# B17: FS-2458 (peptide)
# chain: CARSKKDFEAAGNASASA
# B18: FS-1935 (peptide)
# chain: CARTKRELENAGNASASA
# B19: FS-1690 (peptide)
# chain: CARDKRALKQAGNASASA
# B20: FS-2604 (peptide)
# chain: CARSKRALKQAGNASASA
# B21: HC1281 (peptide)
# chain: CAITRVESENAGNASASA
# B22: FS-2603 (peptide)
# chain: CARSKRAAPAAGNASASA
# B23: HC532 (peptide)
# chain: CAQAEAALENAGNASASA
# Target: furin, P09958
# Sequence (P09958 whole entry): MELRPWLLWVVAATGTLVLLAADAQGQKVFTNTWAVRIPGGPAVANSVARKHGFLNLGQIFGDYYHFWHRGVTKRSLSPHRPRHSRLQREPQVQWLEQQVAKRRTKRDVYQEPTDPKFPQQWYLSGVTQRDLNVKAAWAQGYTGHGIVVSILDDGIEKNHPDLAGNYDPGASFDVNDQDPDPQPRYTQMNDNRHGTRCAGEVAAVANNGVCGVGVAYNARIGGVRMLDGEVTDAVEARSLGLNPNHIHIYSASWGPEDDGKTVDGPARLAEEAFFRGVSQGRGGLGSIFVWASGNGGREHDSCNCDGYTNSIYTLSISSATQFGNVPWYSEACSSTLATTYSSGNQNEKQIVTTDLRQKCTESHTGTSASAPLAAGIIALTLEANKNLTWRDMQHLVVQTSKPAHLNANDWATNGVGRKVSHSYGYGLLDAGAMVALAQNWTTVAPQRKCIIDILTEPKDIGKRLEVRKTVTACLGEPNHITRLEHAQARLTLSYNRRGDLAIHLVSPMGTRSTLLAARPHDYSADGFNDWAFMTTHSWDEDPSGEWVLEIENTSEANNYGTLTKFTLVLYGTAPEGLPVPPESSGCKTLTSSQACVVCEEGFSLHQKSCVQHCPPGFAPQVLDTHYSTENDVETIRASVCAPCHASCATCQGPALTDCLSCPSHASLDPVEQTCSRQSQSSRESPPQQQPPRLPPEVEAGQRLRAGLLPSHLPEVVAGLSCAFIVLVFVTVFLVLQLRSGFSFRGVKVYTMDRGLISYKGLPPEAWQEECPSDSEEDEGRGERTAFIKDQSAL
# Assay: furin cleavage Z-score vs untreated control; higher = more cleavage, active = 3.5 or more, inactive = 1 or less, 8 variable residues between constant flanks
# Experimental: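 Multiplexed peptide-cDNA fusion cleavage assay. 8-mer variable peptides flanked by constant Cys-Ala (N-term) and Ala-Gly-Asn-Ala-Ser-Ala-Ser-Ala (C-term) and conjugated to a cDNA oligonucleotide were bead-immobilised via the N-terminus. They were treated with purified furin at a 1:10 enzyme:substrate ratio in 50 mM HEPES pH 7.5, 1 mM CaCl2, 100 mM NaCl for 7.5, 15 or 30 min. Released cDNA was counted by next-generation sequencing, and log counts versus no-furin controls were lowess-adjusted and converted to robust Z-scores.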
Sequence,furin cleavage Z-score (7.5 min),furin cleavage Z-score (15 min),furin cleavage Z-score (30 min)
B1,13 (active),13.8 (active),10.1 (active)
B2,13.4 (active),13.6 (active),9.7 (active)
B3,13.5 (active),13.7 (active),10.7 (active)
B4,-0.853 (inactive),0.266 (inactive),0.481 (inactive)
B5,9.82 (active),12.7 (active),9.11 (active)
B6,-0.794 (inactive),-0.681 (inactive),-1.79 (inactive)
B7,0.967 (inactive),-0.921 (inactive),-0.233 (inactive)
B8,1.57,-0.807 (inactive),0.069 (inactive)
B9,-0.162 (inactive),-2.41 (inactive),-1.52 (inactive)
B10,-1.17 (inactive),-1.76 (inactive),-0.384 (inactive)
B11,0.403 (inactive),2.52,1.06
B12,-0.902 (inactive),-1.54 (inactive),-1.12 (inactive)
B13,7.39 (active),10 (active),7.6 (active)
B14,10.8 (active),11.5 (active),9.98 (active)
B15,-0.692 (inactive),-0.28 (inactive),-0.904 (inactive)
B16,-0.0765 (inactive),-0.565 (inactive),0.238 (inactive)
B17,0.38 (inactive),-0.117 (inactive),-0.363 (inactive)
B18,14.2 (active),14.2 (active),11.6 (active)
B19,5.74 (active),8.75 (active),8.98 (active)
B20,8.45 (active),11.8 (active),8.31 (active)
B21,-1.51 (inactive),-1.29 (inactive),0.308 (inactive)
B22,11.1 (active),9.91 (active),8.19 (active)
B23,0.288 (inactive),-0.4 (inactive),-1.4 (inactive)
